The list is not random: actives were taken first. Their share in the collection is about 19%.
HT1080 IDH1KD tx = HT-1080 IDH1 knockdown cell toxicity (counter line) | HT-1080 IDH1 knockdown viability, ATP luminescence, 48 h | hit rate 2% among 360,000 | Potency, µM (doses to about 46.1 µM), without a hit: top-dose activity, negative = toxicity, hits mostly cytotoxic;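 further: potency means the concentration at half of the fitted maximal effect; 0% = DMSO wells and -100% = cell-free medium wells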
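Viability of IDH1-knockdown HT-1080 fibrosarcoma cells was assessed by CellTiter-Glo after 48 h at 37 °C with titrated compound; concentration-effect curves were classified by fit quality and response size.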
HT1080NT lethal = kills 2HG-producing HT-1080-NT fibrosarcoma cells. HT-1080-NT fibrosarcoma viability, CellTiter-Glo ATP luminescence, 48 h. Potency, µM (top dose mostly 46.1 µM), for the others: top-dose activity, negative = less viability, most hits filed as cytotoxic. hit rate 1.6% among 360,000;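 further: NT is the 2HG producing partner of a matched IDH1 knockdown line; potency means the concentration at half of the fitted maximal effect; 0% = DMSO-treated cells and -100% = media-only wells without cells; nearly all actives have a fitted effect of over 55% in size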
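Read-out is CellTiter-Glo luminescence after 10 minutes at room temperature, following 48 hours' compound treatment of HT-1080-NT cells (750 cells/well, RPMI, 5% FBS, 37 degrees C).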
ELG1 repair inh = blocks ELG1-dependent DNA repair in HEK293T cells | HEK293T ELG1-luciferase reporter, luminescence, 16 h; DNA damage induced by 5-fluorouridine | Potency, µM (titrated, usually from 46.1 µM), for inactives: at the top dose activity change, negative = inhibition, hits mostly inhibitors | hit rate 2.3% among 330,000; further: potency means the concentration at half of the fitted maximal effect; nearly all actives have a fitted effect of over 55% in size
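Cells (2,000 per well) received 5-fluorouridine plus test compound or DMSO and were incubated 16 hr at 37 °C, 5% CO2. Luciferase activity was read by luminescence 30 min after ONE-Glo addition; signal suppression marked inhibition of damage-induced ELG1 function.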
TDP1 cell CPT = growth inhibition of DT40 Tdp1-/-;hTDP1 cells with camptothecin (screen for TDP1 inhibitors); chicken DT40 Tdp1-/-;hTDP1 cells + 20 nM CPT, ATP luminescence, 48 h; Potency, µM (doses to about 46.2 µM), for the others: at the highest dose activity change, negative = growth inhibition, most hits filed as inhibitors; hit rate 12% among 420,000; AID 686979; further: potency means the concentration at half of the fitted maximal effect; nearly all actives have a fitted effect of over 55% in size
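Chicken DT40 Tdp1-/- cells complemented with human TDP1, 400 cells/well, exposed to compounds plus 20 nM camptothecin for at least 48 h at 37 C; viability read as ATP content by CellTiter-Glo luminescence.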
IL-1B inflam inh = blocks inflammasome-driven IL-1 beta release | THP-1 LPS/ATP IL-1B secretion, AlphaLISA, 16 h; active compounds read low | activity change, % at 57.5 µM | hit rate 4.7% among 360,000 | AID 743279; in the data active means activity change below about -50%; inconclusive means mostly about -30% to -49%
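THP-1 cells pretreated 1 hr with compounds (up to 57.5 uM final), then stimulated with LPS (250 ng/mL final) plus ATP (1.25 mM final); secreted IL-1B measured by AlphaLISA after 16 hr, decreased signal indicating inhibition.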
DT40 TDP1 no CPT = qHTS for Inhibitors of human tyrosyl-DNA phosphodiesterase 1 (TDP1): qHTS in cells in absence of CPT | DT40 Tdp1-/- hTDP1 cells, no CPT, ATP luminescence, 48 h | Potency, µM (highest dose often 46.2 µM), for the others: at the highest dose activity change, negative = growth inhibition, usual class: inhibitors | hit rate 15% among 420,000 | AID 686978, 2013; further: potency means the concentration at half of the fitted maximal effect; nearly all actives have a fitted effect of over 55% in size
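Chicken DT40 Tdp1-/- cells complemented with human TDP1, screened without camptothecin (DMSO vehicle only), 400 cells/well. Compounds pin-transferred, cells incubated at 37 °C for at least 48 hr. Growth read as ATP-dependent luminescence (CellTiter-Glo, 30 min at RT).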
The depositor's hits bear a star; ? = inconclusive; / = not tested or not shown; [ ] = dose if it differs, or a comment. Unless noted, the call rests on the fitted dose curve; in most records, active means well fitted curve in the direction sought with a large enough effect; inconclusive means small, poorly fitted or top-dose-only effect, or another doubt; inactive means no such curve, though single readings can be large; an effect the other way counts as inactive or inconclusive. Unless noted, on the % scale 0 is the no-effect control and ±100 the full control effect.

SMILES	HT1080 IDH1KD tx	HT1080NT lethal	ELG1 repair inh	TDP1 cell CPT	IL-1B inflam inh	DT40 TDP1 no CPT
O=C(NCC(c1cccnc1)N1CCOCC1)C1CCCCC1 (stereo not given)	0.1%	1.7%	1.5%	16.6%	6.7	-5.3%
Cc1cc(C)n(CCC(=O)N/N=C/c2c(O)ccc3ccccc23)n1	?	?	3.66µM*	5.8µM*	105.7	4.61µM*
Cc1ccc(NC(=O)C2(C)CCCN(C(C)C)C2)cc1C (stereo not given)	8.4%	?	/	-24.6%	0.0	?
O=C1CC(c2ccco2)CC2=C1C1c3ccccc3C(=O)N1c1ccccc1N2 (stereo not given)	?	?	-1.5%	?	-94.2*	23.1µM*
O=C(Nc1ccc(OC(F)(F)F)cc1)C1CCCN(S(=O)(=O)c2cnc[nH]2)C1 (stereo not given)	-7.5%	-4.2%	2.8%	-10.7%	51.2	?
CC/C(=N\Nc1ccnc2cc(Cl)ccc12)c1ccc(O)cc1	16.4µM*	18.4µM*	-3.7%	?	-20.2	?
COc1ccc(NC(=O)Cn2nnc(C(=O)NCc3ccccc3)c2N)c(OC)c1	?	?	-14.1%	?	29.6	13µM*
Cc1ccnc2ccccc12	/	/	/	1.7%	/	-2.3%
CC(C)C(=O)Nc1ccc2c(c1)C(=O)N(CCC(=O)O)C2=O	-3.4%	-0.3%	-3.0%	-9.9%	2.8	29.1µM*
CN(Cc1ccccc1)C(=O)c1ccc(Nc2nc(C(N)COCc3ccccc3)cs2)nc1 (stereo not given)	?	23.1µM*	/	?	?	?
Cc1ccc(NC(=O)c2c(C)oc3nc(C)nc(N4CCCC4)c23)c(C)c1	/	/	/	-2.1%	/	-9.7%
CCCc1nc2cc(C)c(Br)c(C)n2c1Cc1ccccc1OC	-29.1%	?	/	25.9µM*	19.9	14.6µM*
COc1ccc(Nc2nc(N)nc(CN3CCN(c4ccc(F)cc4)CC3)n2)cc1	-2.1%	-17.3%	0.0%	?	?	14.6µM*
CSCC[C@H](NC(=O)c1ccc(Cl)c([N+](=O)[O-])c1)c1nc2ccccc2[nH]1	?	?	11.1%	?	-102.4*	?
COc1ccc2[nH]c3c(c2c1)CCNC3C1CC=C(C)CC1 (stereo not given)	?	?	7.7%	9.2µM*	-25.7	6.51µM*
Cc1nn(S(=O)(=O)c2ccccc2)c(C)c1S(=O)(=O)N1CCC(C)CC1	20.0%	15.3%	17.7%	-17.5%	-3.9	?
Cc1cccn2cc(COc3cccc([N+](=O)[O-])c3)nc12	3.3%	3.9%	?	4.2%	-3.2	-4.3%
Cc1ccc(NC(=O)COc2ccccc2C(=O)Nc2ccccc2)cc1Cl	-1.3%	-1.7%	16.4µM*	18.4%	-2.7	6.5%
COc1ccc(CC(=O)N2CCc3cc(OC)c(OC)cc3C2COc2ccc3c(C)cc(=O)oc3c2)cc1OC (stereo not given)	/	/	/	2.4%	/	-3.4%
O=C(C[n+]1ccn(CCCNP2(=O)C=C(c3ccccc3)OC(c3ccccc3)=C2)c1)c1cccs1	0.7%	0.9%	3.6%	14.6µM*	?	-19.9%
CCOC(=O)Cc1c(C)nc2c(-c3ccc(Cl)cc3)c(C(F)(F)F)nn2c1C	/	/	/	23.1µM*	/	23.1µM*
CCn1c(SCC(=O)Nc2nc(-c3ccccc3)cs2)nnc1-c1ccccc1	?	?	?	?	-62.7*	?
CCOC(=O)c1sc(NC(=O)Nc2ccc(Cl)cc2)nc1C	-0.7%	-6.7%	?	?	-28.1	23.1µM*
CC(=O)Oc1ccc2c(c1)CCC1C2CC[C@]2(C)C(=O)CCC12 (stereo not given in full)	/	/	/	3.5%	/	-8.7%
CCN(CC)C(=O)c1cccc(-c2csc(C(C)(O)c3ccc(OC)cc3)n2)c1 (stereo not given)	?	5.8µM*	/	5.8µM*	3.8	4.61µM*
SMILES	HT1080 IDH1KD tx	HT1080NT lethal	ELG1 repair inh	TDP1 cell CPT	IL-1B inflam inh	DT40 TDP1 no CPT
CCOc1ccc(-c2noc(-c3cccnc3)n2)cc1OCC	20.3%	17.5%	17.8%	-6.8%	/	?
CC(=O)N1c2ccc3ccccc3c2C2C=CCC2C1c1ccc(Br)cc1 (stereo not given)	/	/	11.6%	/	/	/
COc1ccc(C(=O)NC(CC(=O)O)c2cc([N+](=O)[O-])ccc2Cl)cc1 (stereo not given)	11.7%	0.5%	5.3%	0.1%	30.5	-9.6%
CC(C)[C@H](NC(=O)c1ccc(Cl)cc1)C(=O)OCC(=O)N1CCN(c2ccccc2)CC1	2.5%	-8.2%	?	?	-17.9	20.6µM*
Oc1ccccc1C1SC(c2ccccc2O)SC(c2ccccc2O)S1 (stereo not given)	?	14.6µM*	/	?	-88.8*	?
CN(CC(=O)N1CCc2ccccc2C1)c1ccccc1	6.2%	12.9%	-0.1%	-17.4%	-4.5	-23.7%
COC(=O)CNC(c1ccccc1)c1cc(Br)ccc1NS(=O)(=O)c1ccccc1 (stereo not given)	17.6%	12.7%	4.3%	21.0%	10.8	-4.9%
COc1ccc(Cc2c(-c3ccc(C#N)cc3)nc3c(Cl)cc(C(F)(F)F)cn23)c(C)c1	-13.8%	-0.3%	/	?	0.0	18.4µM*
O=C1CC(=Nc2ccc([N+](=O)[O-])cc2)NN1c1c(Cl)cc(Cl)cc1Cl	-14.7%	-14.5%	/	?	-73.8*	25.9µM*
COc1ccccc1CNCc1ccc2c(c1)OCO2	1.2%	-1.1%	/	-16.9%	-21.5	?
CC(=O)c1ccc(OCc2ccc(Oc3c(Cl)cccc3[N+](=O)[O-])cc2)cc1	19.3%	-1.6%	11.8%	?	0.0	?
COc1ccc(-c2oc(NC(=O)CSc3nncn3C)c(C#N)c2-c2ccc(OC)cc2)cc1	16.4µM*	?	18.4µM*	?	-8.2	?
Cc1cc(C)cc(NC(=S)N2CCC(NC(=O)C3CC3)CC2)c1	1.7%	7.2%	3.1%	3.5%	-11.0	7.0%
COc1ccc(S(=O)(=O)N2CCC3(CC2)OCCN3S(=O)(=O)c2ccc(OC)cc2)cc1	-5.2%	-1.7%	-12.6%	?	-12.7	?
O=C(COc1ccc(-c2nnco2)cc1)Nc1c(Cl)cccc1C(F)(F)F	0.5%	2.5%	1.3%	-16.9%	-4.5	-24.7%
CC(C)c1ccc(NC(=O)N2CCOCC2)cc1	0.5%	-6.3%	?	-6.7%	-13.9	17.1%
CCCCCCN1C[C@@H](n2cc(COC(=O)c3ccccc3)nn2)[C@H](O)C[C@@H]1c1ccc(C)cc1	-13.9%	9.0%	/	18.4µM*	-8.3	11.6µM*

High-throughput results (PubChem BioAssay)
